Assay results: the supplement of paper PMC8975748
± gives the standard deviation of the averaged measurements.

Assays:
[1] = test system: Saccharomyces cerevisiae BY4741 SeMeCo community; assay: mean cell size (pixel area) (pixels); higher = larger cells; settings: 10 µM; 24 h; SM minimal medium
How it was run: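 A fluorescent Saccharomyces cerevisiae BY4741 community carrying four plasmids was used, with each plasmid complementing one auxotrophy and bearing a fluorescent marker. An overnight preculture at OD600 = 1.0 was diluted to OD600 = 0.3, and 70 µl went into 384-well plates acoustically predosed with drug (final 10 µM) in SM medium for 24 h. After paraformaldehyde fixation, cells were imaged by automated confocal microscopy and analysed in Harmony, giving the mean cell pixel area per well. Each value is the average of 3 replicates. Same SeMeCo high-content imaging drug screen: Selleck FDA-approved drugs at 10 µM, 24 h in SM medium, 384-well plates, 3 replicates.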

[2] = test system: Saccharomyces cerevisiae BY4741 SeMeCo community; assay: z-score of subpopulation abundance vs DMSO median, subpopulation auxotrophic for M; higher = larger share of this subpopulation than in DMSO controls; settings: 10 µM; 24 h; SM minimal medium; subpopulation (auxotrophy): M
How it was run: (§1)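 Scoring was based on each subpopulation's abundance, expressed as a z-score against the vehicle-well median. A Saccharomyces cerevisiae BY4741 community with four plasmids, each restoring one auxotrophy and encoding a distinct fluorescent protein, was pre-grown overnight to OD600 1.0, diluted to 0.3, and added at 70 µl to 384-well plates acoustically predosed with library drugs (10 µM final). It then grew 24 h in minimal SM medium before paraformaldehyde fixation and automated confocal microscopy, with single-auxotroph fluorescent strains setting thresholds and autofluorescence correction.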

[3] = test system: Saccharomyces cerevisiae BY4741 SeMeCo community; assay: z-score of subpopulation abundance vs DMSO median, subpopulation auxotrophic for L; higher = larger share of this subpopulation than in DMSO controls; settings: 10 µM; 24 h; SM minimal medium; subpopulation (auxotrophy): L
How it was run: as §1

[4] = test system: Saccharomyces cerevisiae BY4741 SeMeCo community; assay: z-score of subpopulation abundance vs DMSO median, subpopulation auxotrophic for U; higher = larger share of this subpopulation than in DMSO controls; settings: 10 µM; 24 h; SM minimal medium; subpopulation (auxotrophy): U
How it was run: as §1

[5] = test system: Saccharomyces cerevisiae BY4741 SeMeCo community; assay: z-score of subpopulation abundance vs DMSO median, subpopulation auxotrophic for H; higher = larger share of this subpopulation than in DMSO controls; settings: 10 µM; 24 h; SM minimal medium; subpopulation (auxotrophy): H
How it was run: as §1

[6] = test system: Saccharomyces cerevisiae BY4741 SeMeCo community; assay: z-score of subpopulation abundance vs DMSO median, subpopulation auxotrophic for LU; higher = larger share of this subpopulation than in DMSO controls; settings: 10 µM; 24 h; SM minimal medium; subpopulation (auxotrophy): LU
How it was run: as §1

[7] = test system: Saccharomyces cerevisiae BY4741 SeMeCo community; assay: z-score of subpopulation abundance vs DMSO median, subpopulation auxotrophic for LM; higher = larger share of this subpopulation than in DMSO controls; settings: 10 µM; 24 h; SM minimal medium; subpopulation (auxotrophy): LM
How it was run: as §1

[8] = test system: Saccharomyces cerevisiae BY4741 SeMeCo community; assay: z-score of subpopulation abundance vs DMSO median, subpopulation auxotrophic for HM; higher = larger share of this subpopulation than in DMSO controls; settings: 10 µM; 24 h; SM minimal medium; subpopulation (auxotrophy): HM
How it was run: as §1

[9] = test system: Saccharomyces cerevisiae BY4741 SeMeCo community; assay: z-score of subpopulation abundance vs DMSO median, subpopulation auxotrophic for HU; higher = larger share of this subpopulation than in DMSO controls; settings: 10 µM; 24 h; SM minimal medium; subpopulation (auxotrophy): HU
How it was run: as §1

[10] = test system: Saccharomyces cerevisiae BY4741 SeMeCo community; assay: z-score of subpopulation abundance vs DMSO median, subpopulation auxotrophic for UM; higher = larger share of this subpopulation than in DMSO controls; settings: 10 µM; 24 h; SM minimal medium; subpopulation (auxotrophy): UM
How it was run: as §1

[11] = test system: Saccharomyces cerevisiae BY4741 SeMeCo community; assay: z-score of subpopulation abundance vs DMSO median, subpopulation auxotrophic for HL; higher = larger share of this subpopulation than in DMSO controls; settings: 10 µM; 24 h; SM minimal medium; subpopulation (auxotrophy): HL
How it was run: as §1

[12] = test system: Saccharomyces cerevisiae BY4741 SeMeCo community; assay: z-score of subpopulation abundance vs DMSO median, subpopulation auxotrophic for HLU; higher = larger share of this subpopulation than in DMSO controls; settings: 10 µM; 24 h; SM minimal medium; subpopulation (auxotrophy): HLU
How it was run: as §1

[13] = test system: Saccharomyces cerevisiae BY4741 SeMeCo community; assay: z-score of subpopulation abundance vs DMSO median, subpopulation auxotrophic for HLM; higher = larger share of this subpopulation than in DMSO controls; settings: 10 µM; 24 h; SM minimal medium; subpopulation (auxotrophy): HLM
How it was run: as §1

[14] = test system: Saccharomyces cerevisiae BY4741 SeMeCo community; assay: z-score of subpopulation abundance vs DMSO median, subpopulation auxotrophic for HUM; higher = larger share of this subpopulation than in DMSO controls; settings: 10 µM; 24 h; SM minimal medium; subpopulation (auxotrophy): HUM
How it was run: as §1

[15] = test system: Saccharomyces cerevisiae BY4741 SeMeCo community; assay: z-score of subpopulation abundance vs DMSO median, subpopulation auxotrophic for LUM; higher = larger share of this subpopulation than in DMSO controls; settings: 10 µM; 24 h; SM minimal medium; subpopulation (auxotrophy): LUM
How it was run: as §1

[16] = test system: Saccharomyces cerevisiae BY4741 SeMeCo community; assay: z-score of subpopulation abundance vs DMSO median, subpopulation auxotrophic for HLUM; higher = larger share of this subpopulation than in DMSO controls; settings: 10 µM; 24 h; SM minimal medium; subpopulation (auxotrophy): HLUM
How it was run: as §1

[17] = test system: Saccharomyces cerevisiae BY4741 SeMeCo community; assay: z-score of prototroph abundance vs DMSO median; higher = larger share of this subpopulation than in DMSO controls; settings: 10 µM; 24 h; SM minimal medium; subpopulation (auxotrophy): Prototroph
How it was run: as §1

| SMILES | mean cell size [1] | z-score of subpopulation abundance [2] | z-score of subpopulation abundance [3] | z-score of subpopulation abundance [4] | z-score of subpopulation abundance [5] | z-score of subpopulation abundance [6] | z-score of subpopulation abundance [7] | z-score of subpopulation abundance [8] | z-score of subpopulation abundance [9] | z-score of subpopulation abundance [10] | z-score of subpopulation abundance [11] | z-score of subpopulation abundance [12] | z-score of subpopulation abundance [13] | z-score of subpopulation abundance [14] | z-score of subpopulation abundance [15] | z-score of subpopulation abundance [16] | z-score of prototroph abundance [17] |
| --- | --- | --- | --- | --- | --- | --- | --- | --- | --- | --- | --- | --- | --- | --- | --- | --- | --- |
| CC(C)C(=O)c1c(C(C)C)nn2ccccc12 [Ibudilast] | 12.6 ± 0.22 | -0.62 | -0.54 | 1.05 | -1.02 | 0.04 | -0.43 | -1.12 | 0.99 | 1.06 | -0.96 | -0.65 | -0.49 | -0.38 | -0.2 | -0.23 |  |
| Clc1ccc(C(Cn2ccnc2)OCc2ccc(Sc3ccccc3)cc2)c(Cl)c1 (centres undefined) [Fenticonazole Nitrate] | 10.7 ± 0.2 | -13.8 | 4.64 | 4.22 | 25 | 4.88 | -5.38 | -6.61 | 28.7 | -3.35 | 62.4 | 14.8 | 30.4 | 4.77 | -1.04 | 109 |  |
| Cc1nc2n(c(=O)c1CCN1CCC(c3noc4cc(F)ccc34)CC1)CCCC2 [Risperidone] | 12.3 ± 0.18 | -0.08 | -0.44 | 0.56 | 0.92 | 0.52 | 0.47 | 0.48 | 0.99 |  | 0.49 | 0.19 | 0.11 | 1.02 | 0.14 | -0.21 | -0.99 |
| CC[C@H](Nc1ncnc2[nH]cnc12)c1nc2cccc(F)c2c(=O)n1-c1ccccc1 [Idelalisib (CAL-101, GS-1101)] | 12.58 ± 0.07 | -0.54 | -0.49 | 1.09 | 0.31 | 0.5 | -0.23 | -0.64 | 0.68 | 0.34 | -1.05 | -0.35 | 0.08 | -0.4 | 0.11 | -0.62 |  |
| Nc1nc(N)c2nc(-c3ccccc3)c(N)nc2n1 [Triamterene] | 12.6 ± 0.17 | 4.86 | 3.9 | -8.02 | 2.44 | -7.06 | 5.63 | 3.53 | -7.52 | -9.3 | 3.45 | -3.55 | 2.07 | -6.05 | -4.47 | -1.58 |  |
| CC1(C)S[C@@H]2[C@H](NC(=O)C(c3ccccc3)S(=O)(=O)O)C(=O)N2[C@H]1C(=O)O (some centres undefined) [Sulbenicillin Sodium] | 12.35 ± 0.08 | 0.41 | -0.32 | 1.09 |  | 1.06 | -0.34 | -0.06 | 0.51 | 1.5 | 0.63 | 0.86 | 3.16 | 0.43 | 0.65 | 1.16 |  |
| COc1cc(NS(=O)(=O)c2ccc(N)cc2)ncn1 [Sulfamonomethoxine] | 12.3 ± 0.041 | -0.64 | 0 | 1.19 |  | 1.01 | -0.55 | -1.46 | 0.5 | 0.65 |  | 0.33 | -0.64 | 0.06 |  | 0.33 | 0 |
| C=CC1=C(C(=O)O)N2C(=O)[C@@H](NC(=O)/C(=N\OCC(=O)O)c3csc(N)n3)[C@H]2SC1 [Cefixime] | 12.52 ± 0.039 | -0.61 | -0.33 | 0.43 | -0.5 | -0.02 | -0.13 | -0.97 | 0.1 | -0.25 | -0.16 | -0.72 | -0.25 | -0.75 |  | -0.73 | 0.71 |
| Nc1ccc(S(=O)(=O)Nc2ncccn2)cc1 [Sodium sulfadiazine] | 12.42 ± 0.059 | 0.4 | 0.56 | 0.32 | -0.33 | 0.3 | 0.18 | 0.17 | -0.58 |  |  | 0.17 | -0.23 | -0.68 | 0.15 | 0.02 | -0.25 |
| Nc1nc2[nH]cc(CCc3ccc(C(=O)N[C@@H](CCC(=O)O)C(=O)O)cc3)c2c(=O)[nH]1 [Pemetrexed] | 14.85 ± 0.13 | -9.06 | 1.61 | -1.55 | 5.02 | 0.04 | -3.17 | -4.62 | 2.15 |  |  | 4.74 | 0.42 | -4.52 | -3.17 | -1.01 |  |
